# From publication PMC11062922 (Nature Chemical Biology, 2023)
# Like-named read-outs stand apart in the source and are kept apart here.
# What was measured:
# ERN1 = settings: read-out: apparent Kd, n = 1
# GAK = settings: read-out: apparent Kd, n = 1
substance,measurement,setting,value
Lestaurtinib,potency estimated from few doses,"ERN1; compound concentrations:100 nM and 1000 nM (sheet 'Lestaurtinib' of Supplementary Table 1),run:Lestaurtinib_02765_R2,Plate:MR026",84.8 nM
same,potency estimated from few doses,"ERN1; compound concentrations:100 nM and 1000 nM (sheet 'Lestaurtinib' of Supplementary Table 1),run:Lestaurtinib_02765_R3,Plate:MR026",113 nM
same,potency estimated from few doses,"ERN1; compound concentrations:100 nM and 1000 nM (sheet 'Lestaurtinib' of Supplementary Table 1),run:Lestaurtinib_02766_R1,Plate:MR027",29.6 nM
same,potency estimated from few doses,"ERN1; compound concentrations:100 nM and 1000 nM (sheet 'Lestaurtinib' of Supplementary Table 1),run:Lestaurtinib_02766_R2,Plate:MR027",54.9 nM
same,potency estimated from few doses,"ERN1; compound concentrations:100 nM and 1000 nM (sheet 'Lestaurtinib' of Supplementary Table 1),run:Lestaurtinib_02766_R3,Plate:MR027",73.5 nM
same,potency estimated from few doses,"ERN1; compound concentrations:100 nM and 1000 nM (sheet 'Lestaurtinib' of Supplementary Table 1),run:Lestaurtinib_02768_R1,Plate:MR028",51.4 nM
same,potency estimated from few doses,"ERN1; compound concentrations:100 nM and 1000 nM (sheet 'Lestaurtinib' of Supplementary Table 1),run:Lestaurtinib_02768_R2,Plate:MR028",55.4 nM
same,potency estimated from few doses,"ERN1; compound concentrations:100 nM and 1000 nM (sheet 'Lestaurtinib' of Supplementary Table 1),run:Lestaurtinib_02795_R2,Plate:MR022",59.6 nM
same,potency estimated from few doses,"ERN1; compound concentrations:100 nM and 1000 nM (sheet 'Lestaurtinib' of Supplementary Table 1),run:Lestaurtinib_02802_R1,Plate:MR029",60.8 nM
same,potency estimated from few doses,"ERN1; compound concentrations:100 nM and 1000 nM (sheet 'Lestaurtinib' of Supplementary Table 1),run:Lestaurtinib_02802_R3,Plate:MR029",176 nM
same,potency estimated from few doses,"ERN1; compound concentrations:100 nM and 1000 nM (sheet 'Lestaurtinib' of Supplementary Table 1),run:Lestaurtinib_02896_R3,Plate:MR030",48.9 nM
same,potency estimated from few doses,"ERN1; compound concentrations:100 nM and 1000 nM (sheet 'Lestaurtinib' of Supplementary Table 1),run:Lestaurtinib_03172_R2,Plate:MR031",68.4 nM
same,potency estimated from few doses,"ERN1; compound concentrations:100 nM and 1000 nM (sheet 'Lestaurtinib' of Supplementary Table 1),run:Lestaurtinib_03172_R3,Plate:MR031",71.8 nM
same,potency estimated from few doses,"GAK; compound concentrations:100 nM and 1000 nM (sheet 'Lestaurtinib' of Supplementary Table 1),run:Lestaurtinib_02339_R1,Plate:MR001",681 nM
same,potency estimated from few doses,"GAK; compound concentrations:100 nM and 1000 nM (sheet 'Lestaurtinib' of Supplementary Table 1),run:Lestaurtinib_02339_R2,Plate:MR001",515 nM
same,potency estimated from few doses,"GAK; compound concentrations:100 nM and 1000 nM (sheet 'Lestaurtinib' of Supplementary Table 1),run:Lestaurtinib_02339_R3,Plate:MR001",744 nM
same,potency estimated from few doses,"GAK; compound concentrations:100 nM and 1000 nM (sheet 'Lestaurtinib' of Supplementary Table 1),run:Lestaurtinib_02364_R2,Plate:MR002",838 nM
same,potency estimated from few doses,"GAK; compound concentrations:100 nM and 1000 nM (sheet 'Lestaurtinib' of Supplementary Table 1),run:Lestaurtinib_02364_R3,Plate:MR002",670 nM
same,potency estimated from few doses,"GAK; compound concentrations:100 nM and 1000 nM (sheet 'Lestaurtinib' of Supplementary Table 1),run:Lestaurtinib_02367_R1,Plate:MR003",703 nM
same,potency estimated from few doses,"GAK; compound concentrations:100 nM and 1000 nM (sheet 'Lestaurtinib' of Supplementary Table 1),run:Lestaurtinib_02367_R2,Plate:MR003",797 nM
same,potency estimated from few doses,"GAK; compound concentrations:100 nM and 1000 nM (sheet 'Lestaurtinib' of Supplementary Table 1),run:Lestaurtinib_02367_R3,Plate:MR003",731 nM
same,potency estimated from few doses,"GAK; compound concentrations:100 nM and 1000 nM (sheet 'Lestaurtinib' of Supplementary Table 1),run:Lestaurtinib_02381_R2,Plate:MR004",635 nM
same,potency estimated from few doses,"GAK; compound concentrations:100 nM and 1000 nM (sheet 'Lestaurtinib' of Supplementary Table 1),run:Lestaurtinib_02407_R1,Plate:MR005",718 nM
same,potency estimated from few doses,"GAK; compound concentrations:100 nM and 1000 nM (sheet 'Lestaurtinib' of Supplementary Table 1),run:Lestaurtinib_02407_R2,Plate:MR005",809 nM
same,potency estimated from few doses,"GAK; compound concentrations:100 nM and 1000 nM (sheet 'Lestaurtinib' of Supplementary Table 1),run:Lestaurtinib_02407_R3,Plate:MR005",702 nM
same,potency estimated from few doses,"GAK; compound concentrations:100 nM and 1000 nM (sheet 'Lestaurtinib' of Supplementary Table 1),run:Lestaurtinib_02422_R1,Plate:MR006",425 nM
same,potency estimated from few doses,"GAK; compound concentrations:100 nM and 1000 nM (sheet 'Lestaurtinib' of Supplementary Table 1),run:Lestaurtinib_02422_R2,Plate:MR006",9.54 nM
same,potency estimated from few doses,"GAK; compound concentrations:100 nM and 1000 nM (sheet 'Lestaurtinib' of Supplementary Table 1),run:Lestaurtinib_02422_R3,Plate:MR006",725 nM
same,potency estimated from few doses,"GAK; compound concentrations:100 nM and 1000 nM (sheet 'Lestaurtinib' of Supplementary Table 1),run:Lestaurtinib_02437_R1,Plate:MR007",654 nM
same,potency estimated from few doses,"GAK; compound concentrations:100 nM and 1000 nM (sheet 'Lestaurtinib' of Supplementary Table 1),run:Lestaurtinib_02437_R2,Plate:MR007",698 nM
same,potency estimated from few doses,"GAK; compound concentrations:100 nM and 1000 nM (sheet 'Lestaurtinib' of Supplementary Table 1),run:Lestaurtinib_02437_R3,Plate:MR007",58.5 nM
same,potency estimated from few doses,"GAK; compound concentrations:100 nM and 1000 nM (sheet 'Lestaurtinib' of Supplementary Table 1),run:Lestaurtinib_02438_R1,Plate:MR008",700 nM
same,potency estimated from few doses,"GAK; compound concentrations:100 nM and 1000 nM (sheet 'Lestaurtinib' of Supplementary Table 1),run:Lestaurtinib_02438_R2,Plate:MR008",667 nM
same,potency estimated from few doses,"GAK; compound concentrations:100 nM and 1000 nM (sheet 'Lestaurtinib' of Supplementary Table 1),run:Lestaurtinib_02438_R3,Plate:MR008",750 nM
same,potency estimated from few doses,"GAK; compound concentrations:100 nM and 1000 nM (sheet 'Lestaurtinib' of Supplementary Table 1),run:Lestaurtinib_02473_R3,Plate:MR010",59.2 nM
same,potency estimated from few doses,"GAK; compound concentrations:100 nM and 1000 nM (sheet 'Lestaurtinib' of Supplementary Table 1),run:Lestaurtinib_02482_R1,Plate:MR011",870 nM
same,potency estimated from few doses,"GAK; compound concentrations:100 nM and 1000 nM (sheet 'Lestaurtinib' of Supplementary Table 1),run:Lestaurtinib_02482_R2,Plate:MR011",804 nM
same,potency estimated from few doses,"GAK; compound concentrations:100 nM and 1000 nM (sheet 'Lestaurtinib' of Supplementary Table 1),run:Lestaurtinib_02482_R3,Plate:MR011",707 nM
same,potency estimated from few doses,"GAK; compound concentrations:100 nM and 1000 nM (sheet 'Lestaurtinib' of Supplementary Table 1),run:Lestaurtinib_02487_R2,Plate:MR012",783 nM
same,potency estimated from few doses,"GAK; compound concentrations:100 nM and 1000 nM (sheet 'Lestaurtinib' of Supplementary Table 1),run:Lestaurtinib_02496_R1,Plate:MR013",552 nM
same,potency estimated from few doses,"GAK; compound concentrations:100 nM and 1000 nM (sheet 'Lestaurtinib' of Supplementary Table 1),run:Lestaurtinib_02496_R2,Plate:MR013",507 nM
same,potency estimated from few doses,"GAK; compound concentrations:100 nM and 1000 nM (sheet 'Lestaurtinib' of Supplementary Table 1),run:Lestaurtinib_02496_R3,Plate:MR013",639 nM
